Laboratory results from PubChem BioAssay AID431 (Sanford-Burnham Center for Chemical Genomics, 2006).
About 1,100 (1.7%) of roughly 63,000 compounds were called active.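 The calls were made as follows: active = compounds whose percent cytotoxicity in the single-dose primary screen, scaled between solvent and toxic-drug controls, exceeds 50; inactive = the rest.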 The full list was thinned out, with actives kept by preference. Measured potencies and affinities stand elsewhere.

Assay: viability loss of HPDE-C7K cells – cell-based, fluorescence, HTS, primary screen (AID 431);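 also: 0% = DMSO solvent wells and 100% = doxorubicin-treated wells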
Details: HPDE-C7K KRASV12 cells, Alamar Blue viability, 48 h; at 10 µM; hits give high values

Q: For CCOc1ccc(C(C)(N)C(=O)O)cc1 (stereo not drawn), which cytotoxicity is on record?
A: Its cytotoxicity is 5.7% (inactive).

Q: With CC(=O)Oc1c(S(=O)(=O)c2ccc(C)cc2)c(C)nn1-c1ccccc1 as the molecule, how does the cytotoxicity read?
A: Its cytotoxicity is -4.8% (inactive).

Q: With CCOCCN1CCN(c2c(C)c(C)nc3cc(-c4cc(OC)cc(OC)c4)nn23)CC1 as the molecule, how does the cytotoxicity read?
A: The cytotoxicity was 9.5% (inactive).

Q: Which cytotoxicity does the source give for CC(C)C[C@H](NC(=O)NCc1ccc(Cl)cc1)C(=O)O here?
A: Its cytotoxicity is 5.3% (inactive).

Q: For O=C(Nc1ccc2c(c1)nc1n2CCN(C2CCCCC2)C1)c1ccco1, which cytotoxicity is on record?
A: The cytotoxicity was -30.2% (inactive).

Q: For O=C1CC(c2ccccc2)n2nc(N3C(=O)CCC3=O)nc2N1 (stereo not drawn), which cytotoxicity is on record?
A: Its cytotoxicity is 2.8% (inactive).

Q: Which cytotoxicity does the source give for Cc1cccc(-n2c(SCC(=O)Nc3nonc3C)nnc2-c2ccoc2C)c1 here?
A: The cytotoxicity was -13.8% (inactive).

Q: For COc1ccc(NC(=O)CSc2nnc(-c3ccccc3C)n2N)cc1OC, which cytotoxicity is on record?
A: The cytotoxicity was -2.1% (inactive).

Q: Which cytotoxicity does the source give for COCCCN1C(=O)c2[nH]nc(-c3ccccc3O)c2C1c1ccc(Cl)cc1 (stereo not drawn) here?
A: Its cytotoxicity is 62.9% (active).

Q: Which cytotoxicity does the source give for CC(C)C(=O)N1CCc2cc(-c3csc(N)n3)ccc21 here?
A: The cytotoxicity was -1% (inactive).

Q: With C=CCOC(=O)C1=C(C)NC(C)=C(C(=O)OCC=C)C1c1ccc(O)cc1 as the molecule, how does the cytotoxicity read?
A: Its cytotoxicity is 1.1% (inactive).

Q: Which cytotoxicity does the source give for COc1ccc2c3c(cccc13)OCC2=O here?
A: Its cytotoxicity is 18.6% (inactive).

Q: For O=C(Nc1ccc(C(F)(F)F)cc1Cl)c1ccc(Cn2cc(Br)cn2)o1, which cytotoxicity is on record?
A: Its cytotoxicity is 124% (active).

Q: With COc1ccc(CCNc2oc(COc3ccccc3F)nc2C#N)cc1 as the molecule, how does the cytotoxicity read?
A: The cytotoxicity was 23.7% (inactive).

Q: Which cytotoxicity does the source give for c1ccc(-c2noc(CN3CCN(C(c4ccccc4)c4ccccc4)CC3)n2)cc1 here?
A: Its cytotoxicity is -6.9% (inactive).

Q: Which cytotoxicity does the source give for CCOc1ccc2[nH]c(O)c(NC(C)=O)c2c1 here?
A: Its cytotoxicity is -16.9% (inactive).

Q: With CCOC(=O)c1[nH]nc(C(=O)c2ccc(Br)cc2)c1O as the molecule, how does the cytotoxicity read?
A: Its cytotoxicity is 5.4% (inactive).

Q: Which cytotoxicity does the source give for COc1cccc2sc(Nc3nc(-c4ccccn4)cs3)nc12 here?
A: Its cytotoxicity is 58.6% (active).

Q: For Cc1c(-c2nc(N)nc(Nc3ccccc3)n2)oc2ccccc12, which cytotoxicity is on record?
A: The cytotoxicity was 68.7% (active).

Q: Which cytotoxicity does the source give for C=CCn1c(SCC(=O)NCc2ccco2)nnc1-c1ccc2ccccc2n1 here?
A: Its cytotoxicity is 16.6% (inactive).

Q: For COCCOC(=O)c1[nH]c2c(c1C)C(=O)CC(c1ccco1)C2 (stereo not drawn), which cytotoxicity is on record?
A: Its cytotoxicity is 65.5% (active).

Q: For Fc1ccc(CN2CCCCCCC2)c(F)c1, which cytotoxicity is on record?
A: The cytotoxicity was 4.9% (inactive).

Q: With O=C(Nc1cccnc1)c1ccc(Cl)c(S(=O)(=O)N2CCCCCC2)c1 as the molecule, how does the cytotoxicity read?
A: Its cytotoxicity is -5.1% (inactive).

Q: For c1coc(CNc2nc(N3CCCCC3)nc3ccccc23)c1, which cytotoxicity is on record?
A: The cytotoxicity was 38.2% (inactive).

Q: For CC(=O)OCCOc1nc(N(C)C)nc(N(C)C)n1, which cytotoxicity is on record?
A: The cytotoxicity was -13.1% (inactive).

Q: With Cc1nn(-c2ccccc2)c2nc(N)c(C#N)c(-c3ccc(F)cc3)c12 as the molecule, how does the cytotoxicity read?
A: Its cytotoxicity is 10.8% (inactive).

Q: Which cytotoxicity does the source give for O=c1c(C=NCCCn2ccnc2)c(-c2ccccc2)[nH]n1-c1nc2ccccc2s1 here?
A: Its cytotoxicity is 63.3% (active).

Q: With Nc1ccc(N2CCCCC2)cc1N1CCCCC1 as the molecule, how does the cytotoxicity read?
A: The cytotoxicity was 34.3% (inactive).
